Assay results published in PubChem BioAssay (NCI).
The panel holds about 83,000 compounds, 20% with a hit somewhere; the sample as a whole holds those more often.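 Method: cells in 96-well plates; compound added at one concentration; 48 h incubation; percent growth measured; values under 10 scored active.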 Unmarked numbers belong to inactive results. Calls of active or inactive are those of the source.

Key:
Assay in all cases: NCI-60 one-dose screen, 48 h (100 = growth as untreated, 0 = no growth, -100 = all killed)
SK-MEL-2 melanoma = conditions: 10 µM unless noted
EKVX NSCLC = conditions: 10 µM unless noted
SN12C renal = conditions: 10 µM unless noted
UO-31 renal = conditions: 10 µM unless noted
TK-10 renal = conditions: 10 µM unless noted
ACHN renal = conditions: 10 µM unless noted
CAKI-1 renal = conditions: 10 µM unless noted
A498 renal = conditions: 10 µM unless noted
CCRF-CEM leukemia = conditions: 10 µM unless noted
MOLT-4 leukemia = conditions: 10 µM unless noted
SR leukemia = conditions: 10 µM unless noted
RPMI-8226 leukemia = conditions: 10 µM
OVCAR-8 ovarian = conditions: 10 µM unless noted
OVCAR-5 ovarian = conditions: 10 µM unless noted
OVCAR-4 ovarian = conditions: 10 µM unless noted
SK-OV-3 ovarian = conditions: 10 µM
IGROV1 ovarian = conditions: 10 µM unless noted
OVCAR-3 ovarian = conditions: 10 µM unless noted
HS 578T breast = conditions: 10 µM unless noted
NCI/ADR-RES ovarian = conditions: 10 µM unless noted

| SMILES | growth (SK-MEL-2 melanoma) | growth (EKVX NSCLC) | growth (SN12C renal) | growth (UO-31 renal) | growth (TK-10 renal) | growth (ACHN renal) | growth (CAKI-1 renal) | growth (A498 renal) | growth (CCRF-CEM leukemia) | growth (MOLT-4 leukemia) | growth (SR leukemia) | growth (RPMI-8226 leukemia) | growth (OVCAR-8 ovarian) | growth (OVCAR-5 ovarian) | growth (OVCAR-4 ovarian) | growth (SK-OV-3 ovarian) | growth (IGROV1 ovarian) | growth (OVCAR-3 ovarian) | growth (HS 578T breast) | growth (NCI/ADR-RES ovarian) |
| --- | --- | --- | --- | --- | --- | --- | --- | --- | --- | --- | --- | --- | --- | --- | --- | --- | --- | --- | --- | --- |
| COc1cc(C2CC(=O)Nc3c2ccc2ccccc32)cc(Br)c1OC (stereo unspecified) | 8.51% (active) | 38.9% | 50.2% | 27.2% | 34.4% | 45.9% | 27.1% | 7.93% (active) | -25.7% (active) | 10.6% | -6.32% (active) | -13.1% (active) | 27.7% | 45.1% | 41% | 2.95% (active) | 32.4% | -26.3% (active) | 14% | – |
| NC(=O)c1nc2c([nH]c1=O)CCCC2 | 106% | 114% | 107% | 83.5% | 102% | 106% | 93% | 99.4% | 94.4% | 97.3% | 100% | 96.5% | 106% | 117% | 109% | 94.7% | 115% | 108% | 109% | 105% |
| COc1cc(C(=O)N(C(C)C)C2CCCCC2)cc(OC)c1OC | 98.5% | 144% | 96.3% | 89% | 94% | 103% | 86.6% | 102% | 94.8% | 97.1% | 99.5% | 88.5% | 90.3% | 109% | 107% | 91.3% | 105% | 113% | 102% | 96.1% |
| COc1ccc(-c2[nH]ncc2Nc2cc(OC)c(OC)c(OC)c2)cc1 | 66.4% | 49.4% | 45.4% | 46.8% | 62% | 55.7% | 36.1% | 48.7% | 39.9% | 72.6% | 116% | 33.2% | 58.1% | – | 51.2% | 18.4% | 43% | 5.17% (active) | 49.8% | – |
| COc1ncnc2c1ncn2C/C(Br)=C(\Br)CCl | 51.6% | 114% | 10.8% | -56.8% (active) | 51.3% | 14.9% | 96.2% | 94.8% | -38.7% (active) | 18.9% | 8.2% (active) | -25.4% (active) | 0.995% (active) | 62.1% | -47.1% (active) | 148% | 11.5% | -94.2% (active) | 23.5% | -40.4% (active) |
| O=C1/C(=C/c2ccc(Oc3ccccc3)cc2)N=C(c2ccccc2)N1CCc1cccs1 | 75.5% | 95.7% | 91.3% | 67.6% | 80.6% | 96.1% | 67.9% | 59.7% | 79.1% | 62.8% | 81% | 69.7% | 88.6% | 109% | 78% | 106% | 71.5% | 106% | 58.7% | 83.9% |
| Cc1cc[n+](CCc2ccccc2)cc1 | 107% | 80.6% | – | – | – | – | – | – | – | – | – | – | – | – | – | – | – | – | – | – |
| Brc1ccc(Br)nn1 | -50.2% (active) | -95.4% (active) | -76.8% (active) | -39.9% (active) | -78.3% (active) | 2.74% (active) | -92.3% (active) | -80.8% (active) | -13.5% (active) | -13.6% (active) | -25.8% (active) | -19.7% (active) | -34.1% (active) | -58.6% (active) | 26% | – | -77.8% (active) | -97.7% (active) | -0.414% (active) | -32.5% (active) |
| COc1cc(-c2ccc3cc(OC)c(OC)c(OC)c3c2)cc(OC)c1OC | 61% | 65.7% | 92.9% | 35.5% | 85.7% | 79.8% | 42.5% | 77.3% | 55.2% | 83.9% | 4.29% (active) | 53.1% | 78.4% | 82% | 61.2% | 76.7% | 68.6% | 78.9% | 69.1% | – |
| COC(=O)C1C2CC3c4[nH]c5cc(OC)ccc5c4CCN3CC2CC(OC2CCCCO2)C1OC (stereo unspecified) | 106% | 101% | 108% | 92.8% | 104% | 99.6% | 83.2% | 82.8% | 89.2% | 99.2% | 88.5% | 87.5% | 96.2% | 105% | 93.6% | 101% | 114% | 107% | 96.2% | 95.4% |
| COc1cccc(C2CC(=O)Nc3cc4c(cc32)OCO4)c1OC (stereo unspecified) | 88.3% | 110% | 103% | 72.4% | 87% | 91.8% | 78.4% | 77.6% | 82.1% | 87.1% | 86.2% | 79.2% | 98.6% | 98.8% | 95% | 102% | 93.4% | 99.7% | 93.1% | 92.2% |
| CC(=O)N(CC(O)CO)c1c(I)c(C(=O)NCCO)c(I)c(C(=O)NCC(O)CO)c1I (stereo unspecified) | 95.8% | 105% | 98.9% | 69.3% | 114% | 103% | 99.3% | 110% | 93.4% | 84.3% | 77.2% | 102% | 95.9% | 99.8% | 102% | 103% | 103% | 107% | 116% | – |
| O=C1c2ccccc2C(=O)c2c(Nc3ccc(CCO)cc3)ccc(O)c21 | 103% | 45% | 85.5% | 47.4% | 100% | 64.4% | -4.04% (active) | 51.5% | 39.8% | 35.9% | -5.4% (active) | 46.5% | 74.1% | 105% | 72.5% | 73.5% | 45.4% | 122% | -21.7% (active) | 82% |
| COc1cc(C(=O)/C=C/c2c(-c3cccs3)nc3sccn23)cc(OC)c1OC | -3.21% (active) | 3.45% (active) | 4.03% (active) | 10.2% | 3.46% (active) | 12.4% | -29% (active) | -26.3% (active) | 10.8% | -1.21% (active) | 10.3% | -0.804% (active) | 0.926% (active) | 0.426% (active) | -2.2% (active) | -2.52% (active) | 5.57% (active) | -19.1% (active) | -9.28% (active) | -29.7% (active) |
| COc1ccc(-c2nc3sccn3c2/C=C/C(=O)c2cc(OC)c(OC)c(OC)c2)cc1OC | -7.87% (active) | 34.3% | 40.3% | 14% | 82.6% | 21.4% | 3.29% (active) | -2.58% (active) | 21.6% | 31.4% | 14.6% | 10.9% | 25.6% | 79.1% | 21.9% | 26.3% | 34.1% | 2.79% (active) | 3.84% (active) | -9.5% (active) |
| O=[N+]([O-])c1cc2c(cc1Br)-c1ccccc1C2 | 101% | 77.6% | 85.1% | 70.5% | 126% | 94.2% | 76.4% | 95.1% | 70.9% | 88.8% | 82.7% | 80.7% | 97.3% | 124% | 48.5% | 90% | 87.1% | 102% | 94% | 81.6% |
| COc1ccc(-c2nc3sc(C)cn3c2/C=C/C(=O)c2cc(OC)c(OC)c(OC)c2)cc1 | 63% | 34% | 59.5% | 31.6% | 96.9% | 54.4% | 76.7% | 52.5% | 37.4% | 12.2% | 48.5% | 31.5% | 35.7% | 113% | 47.8% | 66.4% | 67.1% | 41.7% | 37.3% | 21.8% |
